From article PMC4552634, “A New Set of Chemical Starting Points with Plasmodium falciparum Transmission-Blocking Potential for Antimalarial Drug Discovery” (PLoS ONE, 2015) come the findings set out here.

The structures appear in SMILES notation. The campaign covered roughly 13,000 compounds. About 3,200 (25%) showed an effect of 50% or more. This is one part of the list.

In this test the test system is P. falciparum stage V gametocytes. More on the design: BacTiter-Glo ATP luminescence viability of purified stage V gametocytes in 384-well plates, per cent inhibition versus DMSO. The settings on record: 48 h, 5 µM; inhibitor.
Consider `O=C(CCCCCNC(=O)c1ccc(O)c(-c2cccc(C(F)(F)F)c2)c1)NCCN1CCCCC1` [TCMDC-140814], for which the “% Inhibition” value is listed as -2.677%. With `COc1ccc(-c2csc(N(CCCN(C)C)C(=O)c3cc4c(C)nn(-c5ccccc5)c4s3)n2)cc1` [TCMDC-124034] the figure was 46.49%; with `O=C1c2ccc([N+](=O)[O-])cc2C(=O)N1c1ccc2[nH]ncc2c1` [TCMDC-131599], -5.185%. `O=[N+]([O-])c1cccc(S(=O)(=O)N2CCN(CC(O)COc3ccc(-c4ccccc4)cc3)CC2)c1` (stereo not drawn) [TCMDC-125015]: the “% Inhibition” value is given as -58.05%. Regarding `Cc1cccc2[nH]c(-c3ccc(-c4cccc(NC(=O)Nc5ccc6c(c5)OCO6)c4)cc3)nc12` [TCMDC-133166], the “% Inhibition” value was found to be -1.928%. Turning to `Cc1ccccc1NC(=O)C1CSCN1C(=O)OCc1ccccc1` (stereo not drawn) [TCMDC-125742], the “% Inhibition” value is reported as -21.88%.

On to `Cn1cncc1C(=O)Nc1cccc(-c2cccc(-c3nc4ccccc4[nH]3)c2)c1` [TCMDC-137054], for which the “% Inhibition” value is 26.78%. As to `Cc1cccc2[nH]c(-c3cccc(-c4ccc(CN5CCN(CCO)CC5)cc4)c3)nc12` [TCMDC-133026], the “% Inhibition” value is recorded as 5.684%. Regarding `Cc1cc(C2CCN(CCCCNC(=O)c3ccc(-c4ccc(C#N)cc4)cc3)CC2)c(C)cc1O` [TCMDC-138817], the “% Inhibition” value is -58.22%. Then `Cc1ccc(-c2cc(C(=O)Nc3ccc(S(=O)(=O)N4CC(C)OC(C)C4)cc3)[nH]n2)c(O)c1` (stereo not drawn) [TCMDC-125180], with -20.62%. For `NCCCNc1nc(Nc2ccc(C(F)(F)F)cc2F)c2c(=O)[nH]ccc2n1` [TCMDC-135056], the “% Inhibition” value was 108.1%.

Regarding `CNCCNCc1cccc(-c2ccc(-c3nc4cccc(C)c4[nH]3)s2)c1.O=C(O)C(F)(F)F` [TCMDC-132835], the “% Inhibition” value came out at 98.35%.

For `COc1ccccc1-c1csc(C(=O)NCC2CCN(Cc3ccc(C(C)C)cc3)C2)c1` (stereo not drawn) [TCMDC-134510], the “% Inhibition” value was -33.71%. For `CN/C(=C\[N+](=O)[O-])NCCSCc1cc(C)c(CN(C)C)s1` [TCMDC-131256], the “% Inhibition” value is 8.916%. For the compound `Cc1ccc(C)c(Sc2ccc(NC(=O)CN3CCN(C(=O)c4ccco4)CC3)cc2)c1` [TCMDC-124860], the “% Inhibition” value is listed as -17.66%. Then `FC(F)(F)c1ccc2nc(-c3ccc(-c4ccc(CNCc5ccccc5)cc4)cc3)[nH]c2c1` [TCMDC-132705], with 55.9%; and `CC(NC(=O)c1ccc(O)c(-c2ccc(Cl)c(Cl)c2)c1)C(=O)NCCN1CCCC1` (stereo not drawn) [TCMDC-140827], with -9.232%. In the case of `O=C(NCCCCCCNCc1ccc(-c2ccccc2)cc1)Nc1ccc(Cl)c(Cl)c1` [TCMDC-140706], the “% Inhibition” value is 4.226%. Regarding `N#Cc1ccc2c(c1)CCN(CCC1CCC(NC(=O)c3ccc(-c4ccccn4)s3)CC1)CC2` (stereo not drawn) [TCMDC-139840], the “% Inhibition” value is on record as -69.85%. As to `OC(c1n[nH]c(=S)n1-c1ccccc1)C(O)c1n[nH]c(=S)n1-c1ccccc1` (stereo not drawn) [TCMDC-125763], the “% Inhibition” value is recorded as 1.463%.

`Cc1c(C(=O)N(C)C)sc2c1c(=O)n(Cc1ccccc1)c(=O)n2CC(=O)Nc1ccccc1F` [TCMDC-125279]: the “% Inhibition” value worked out at 4.453%.

Regarding `COc1ccc(-c2csc3ncnc(Cl)c23)cc1` [TCMDC-123805], the “% Inhibition” value was 65.98%. Take `CC(C)CCCC(C)(C)NC[C@@H](O)[C@H](Cc1ccccc1)NC(=O)c1cc(NC(C)C)cc(N2CCCCS2(=O)=O)c1` [TCMDC-135206]: the “% Inhibition” value is 89.31%. Then `CN(c1cc(NC(=O)c2ccc(F)cc2)ccn1)C1CCN(Cc2cccc(F)c2)CC1` [TCMDC-135019], with 38.57%; and `Cc1ccc(NC(C)C(=O)Nc2ccc(C#N)cc2)cc1S(=O)(=O)N1CCCCC1` (stereo not drawn) [TCMDC-124508], with -17.26%; and `CC(=O)Nc1ccc(Nc2c3ccccc3nc3ccccc23)cc1` [TCMDC-124356], with 67.17%. In the case of `c1ccc(-c2cc(NCCCn3ccnc3)nc(-c3cccnc3)n2)cc1` [TCMDC-125422], the “% Inhibition” value is given as 8.996%. For the compound `CCCCc1ccc(-c2ccc(-c3c(C)[nH]c(C)c(Br)c3=O)cn2)cc1` [TCMDC-135687], the “% Inhibition” value is on record as 10.67%. On to `CCc1ccc(CN2CCC(NC(=O)c3ccc(-c4ccc(N(C)C)cc4)s3)CC2)cc1` [TCMDC-134344], for which the “% Inhibition” value is -78.7%.

As to `CNS(=O)(=O)c1ccc(NC(=O)c2cc(-c3cccnc3)nc3ccc(Br)cc23)cc1` [TCMDC-125216], the “% Inhibition” value is -3.498%.

Regarding `NC(=S)Cc1ccc2c(c1)OCO2` [TCMDC-137863], the “% Inhibition” value is recorded as -6.254%.

`Cc1sc(NC(=O)c2ccc([N+](=O)[O-])cc2Cl)c(C(N)=O)c1C` [TCMDC-125749]: the “% Inhibition” value is -6.756%. Then `Nc1ncc(-c2ccccc2)cc1-c1cccc2ncccc12` [TCMDC-133415], with 19.97%; and `Cc1nnsc1C(=O)Nc1cccc(-c2cccc(-c3nc4ccccc4[nH]3)c2)c1` [TCMDC-137078], with 82.4%. For the compound `Cc1ccc2c(c1)nc(N)n2C[C@H](O)c1ccccc1` [TCMDC-138693], the “% Inhibition” value was 42.68%. As to `CC(=O)Nc1ccc(C(=O)NC2CCN(c3ccnc4cc(Cl)ccc34)C2)cc1` (stereo not drawn) [TCMDC-133650], the “% Inhibition” value is on record as -2.707%. `COc1ccc(CNCc2ccsc2)cc1-c1ccc(OC)c(S(=O)(=O)NCCN2CCCC2)c1` [TCMDC-132296]: the “% Inhibition” value was determined as 104.6%. Then `CCNc1nc(OCC(F)(F)F)nc(N(c2ccccc2)c2ccccc2)n1` [TCMDC-125801], with -11.7%. Then `COc1ccc(CNC2CCN(C)CC2)cc1-c1ccc(S(=O)(=O)NCCc2ccccn2)c(F)c1` [TCMDC-132264], with 102.9%; and `O=C(/C=C/c1ccc(Cl)c(Cl)c1)NCCCCCN1CCC(C(=O)Nc2ccc3c(c2)OCO3)CC1` [TCMDC-136127], with -2.985%. Then `Cc1noc(C)c1-c1cccc(CNCc2cccc(-c3cccc(-c4nc5cc(C(F)(F)F)ccc5[nH]4)c3)c2)c1.O=C(O)C(F)(F)F` [TCMDC-133053], with -28.51%; and `COc1cc(NC(=O)c2cc([N+](=O)[O-])ccc2NC(=O)CNC2CCCC(C)C2C)cc(OC)c1` (stereo not drawn) [TCMDC-125300], with -31.14%.

`Cc1ccc(C(=O)NC2CCN(CCNC(=O)Nc3cc(C)nc4ccccc34)CC2)cc1` [TCMDC-136172]: the “% Inhibition” value is recorded as -7.111%.

For the compound `CNC(=O)/C=C/c1cc(NC(=O)Nc2ccnc3c(Br)cccc23)ccc1OC` [TCMDC-140331], the “% Inhibition” value is 7.673%. Turning to `COc1ccccc1C(C)NCC(=O)Nc1cccc(C(=O)Nc2cccc(C(F)(F)F)c2)c1` (stereo not drawn) [TCMDC-124871], the “% Inhibition” value was 31.1%. Take `CN(c1ccc(NC(=O)Nc2cc(C(F)(F)F)ccc2F)cc1)c1ccnc(NCCN2CCOCC2)n1` [TCMDC-141590]: the “% Inhibition” value is reported as 51.14%. With `Cc1oc(-c2ccccc2)nc1CCOc1ccc(C[C@H](Nc2ccccc2C(=O)c2ccccc2)C(=O)NCc2ccccn2)cc1` [TCMDC-138315], the “% Inhibition” value is recorded as -1.633%. With `COc1c(OC)c(OC)c2ccccc2c1CNCCCCCCNCc1c(OC)c(OC)c(OC)c2ccccc12` [TCMDC-137827] the figure was 106%; with `OCC1CCN(Cc2ccc(-c3ccc(-c4nc5ccccc5[nH]4)cc3)cc2)CC1` [TCMDC-133927], -51.35%; with `Cc1ccc(C(=O)Nc2ccnc(N(C)C3CCN(Cc4cccc(O)c4)CC3)c2)cn1` [TCMDC-134967], -0.6383%. For the compound `Cc1nn(-c2cccc(Cl)c2)c2c1C(C(=O)c1ccc3c(c1)OCO3)CC(=O)N2` (stereo not drawn) [TCMDC-124734], the “% Inhibition” value is on record as 53.61%. Consider `COc1nc2c(N3CCN(CCNCc4ccc5c(n4)NC(=O)CO5)CC3)ccnc2cc1F` [TCMDC-135208], for which the “% Inhibition” value is recorded as -25.48%. With `COc1ccc(CN2CCCC(C(=O)c3ccc(C(F)(F)F)cc3)C2)c(O)c1` (stereo not drawn) [TCMDC-124631] the figure was 43.69%. As for `O=C(Nc1ccnc2ccccc12)NC1CCN(Cc2ccccc2)CC1` [TCMDC-139643], the “% Inhibition” value was -13.5%. Then `CC(=O)c1ccc(NC(=O)NNC(=O)c2ccc(CCN3CCC(c4nc(COCC(F)(F)F)c(-c5ccc(F)cc5)o4)CC3)cc2)cc1` [TCMDC-131905], with -7.106%; and `CN1CCN(CC(=O)Nc2cccc(-c3cccc(-c4nc5ccc(C(F)(F)F)cc5[nH]4)c3)c2)CC1` [TCMDC-136980], with 78.77%. For `CCCC(=O)Nc1ccc(Nc2nc(C)cc(N3CCCC3)n2)cc1` [TCMDC-124718], the “% Inhibition” value is -11.42%. With `CN1CCN(CCCN(C(=O)Nc2cc(C(F)(F)F)cc(C(F)(F)F)c2)c2ccccc2Cc2ccccc2)CC1` [TCMDC-136454] the figure was -18.83%; with `COc1ccc(CCNCCCCCCNCCc2cccc([N+](=O)[O-])c2)cc1OC` [TCMDC-131262], 82.84%; with `CN(C)CCCOc1ccc(CNCC(C)(C)c2nc(-c3ccc(Cl)c(O)c3)c(-c3ccncc3)[nH]2)cc1` [TCMDC-140650], 71.95%. With `COc1cccc(-c2ccc3ccnc(N)c3c2)c1` [TCMDC-133361], the “% Inhibition” value worked out at 60.33%.

`CCCNCc1ccc(-c2ccc(CN(CCOC)C(=O)CCc3ccc(OC)cc3)cc2)nc1` [TCMDC-141539]: the “% Inhibition” value came to 54.14%. For `COc1cc(NC(=O)C(c2ccc(Cl)cc2)C(C)C)cc(OC)c1` (stereo not drawn) [TCMDC-124823], the “% Inhibition” value is reported as 74.52%.

For the compound `Cc1cc(CN2CC[C@H](NC(=O)c3ccc(Cl)c(Cl)c3)C2)ccc1OCCN1CCCC1` [TCMDC-140279], the “% Inhibition” value stood at -2.29%. As to `Fc1ccc2nc(-c3cccc(-c4ccc(CN5CCN(CCN6CCOCC6)CC5)cc4)c3)[nH]c2c1` [TCMDC-133942], the “% Inhibition” value is 39.55%. `Cc1cnc(CCNC(=O)c2cc(-c3ccc(Cl)cc3)cs2)[nH]1` [TCMDC-133804]: the “% Inhibition” value is 0.312%. `O=C(/C=C/c1ccc(Cl)c(Cl)c1)NCCCCCN1CCC(CCNC(=O)/C=C/c2cc(C(F)(F)F)ccc2F)CC1` [TCMDC-140005]: the “% Inhibition” value is recorded as -14.45%. Turning to `CCCCOC(=O)[C@H](CCC)NC(=O)c1ccc(NS(=O)(=O)c2ccc3nc(N)[nH]c(=O)c3c2)cc1` [TCMDC-137698], the “% Inhibition” value worked out at 14.55%.

Consider `O=C(Nc1ccc(OC2CCN(Cc3ccc(F)cc3)CC2)c(Cl)c1)c1ccco1` [TCMDC-133750], for which the “% Inhibition” value is given as 24.88%.
